Screening results as filed in PubChem BioAssay.
This excerpt belongs to a sample that is enriched for hits.
12-LOX inh: ALOX12 (human) lipoxygenase inhibition. P18054. purified 12hLO, xylenol orange hydroperoxide absorbance. AID 1671190. Potency, µM (top dose mostly 108 µM), most hits filed as inhibitors. 580,000 tested, 1.1% active
Target sequence (P18054 whole entry, looked up): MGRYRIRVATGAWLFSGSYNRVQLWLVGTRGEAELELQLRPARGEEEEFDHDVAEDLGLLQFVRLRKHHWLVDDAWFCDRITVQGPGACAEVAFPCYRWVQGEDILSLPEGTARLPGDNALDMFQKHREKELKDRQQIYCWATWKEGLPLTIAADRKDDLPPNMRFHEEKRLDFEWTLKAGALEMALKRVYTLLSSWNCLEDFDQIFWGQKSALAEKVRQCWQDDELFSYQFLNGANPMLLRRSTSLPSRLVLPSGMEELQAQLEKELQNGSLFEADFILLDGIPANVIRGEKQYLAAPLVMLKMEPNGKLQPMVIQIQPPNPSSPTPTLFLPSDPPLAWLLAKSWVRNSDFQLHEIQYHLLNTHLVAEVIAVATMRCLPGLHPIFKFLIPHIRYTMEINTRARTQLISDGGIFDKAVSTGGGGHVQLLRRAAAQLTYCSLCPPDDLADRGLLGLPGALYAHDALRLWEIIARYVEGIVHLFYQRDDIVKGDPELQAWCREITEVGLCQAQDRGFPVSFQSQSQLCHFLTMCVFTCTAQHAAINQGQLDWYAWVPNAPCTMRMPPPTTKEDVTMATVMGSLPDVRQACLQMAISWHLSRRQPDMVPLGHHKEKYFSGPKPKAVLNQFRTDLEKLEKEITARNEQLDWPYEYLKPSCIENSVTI
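Purified human 12hLO at 150 nM in 25 mM Hepes, 0.01% Triton X-100, pH 7.0, preincubated 15 min at room temperature with compound. Reaction started with 40 uM arachidonic acid, 30 min at room temperature. Hydroperoxide measured by Fe-xylenol orange, 573/405 nm absorbance ratio.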
HT1080 IDH1KD tx: kills HT-1080 cells with IDH1 knockdown. HT-1080 IDH1 knockdown viability, ATP luminescence, 48 h. Potency, µM (series often up to 46.1 µM), hits mostly cytotoxic. 360,000 tested, 2% active
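CellTiter-Glo luminescence after 48 h compound exposure at 37 degrees C of IDH1-knockdown HT-1080 cells in 5% FBS RPMI. %Activity scaled between DMSO wells and cell-free media wells, with curves fitted and assigned curve classes.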
IL1B secr inh: blocks inflammasome-driven IL-1 beta release. THP-1 LPS/ATP IL-1B secretion, AlphaLISA, 16 h; active compounds read low. activity change, % at 57.5 µM. 360,000 tested, 4.7% active. AID 743279; in the data active = activity change below about -50%; inconclusive = mostly about -30% to -49%
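Secreted IL-1B measured by AlphaLISA bead assay after 16 h compound exposure of THP-1 cells; compounds (final up to 57.5 uM) added 1 h before LPS (250 ng/mL) and ATP (1.25 mM) stimulation; lower signal means less secretion.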
TDP1 cell noCPT: qHTS for Inhibitors of human tyrosyl-DNA phosphodiesterase 1 (TDP1): qHTS in cells in absence of CPT; 420,000 tested, 15% active; DT40 Tdp1-/- hTDP1 cells, no CPT, ATP luminescence, 48 h; Potency, µM (series often up to 46.2 µM), hits mostly inhibitors; also: nearly all actives have a fitted effect of over 55% in size
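Readout: luminescence from CellTiter-Glo after 30 min in the dark at RT. Cells: DT40 Tdp1-/- with stable hTDP1, 400/well. Exposure: compounds alone, ≥48 hr, 37 °C.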
HT1080-NT tox: kills 2HG-producing HT-1080-NT fibrosarcoma cells. HT-1080-NT fibrosarcoma viability, CellTiter-Glo ATP luminescence, 48 h. 360,000 tested, 1.6% active. Potency, µM (doses to about 46.1 µM), actives largely listed as cytotoxic;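 also: NT is the 2HG producing partner of a matched IDH1 knockdown line; nearly all actives have a fitted effect of over 55% in size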
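750 cells/well, RPMI + 5% FBS; 2 h settle, compound pin-transfer, 48 h at 37 degrees C. CellTiter-Glo 10 min RT, luminescence. Normalized to DMSO and media-only wells.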
DT40 TDP1 CPT: growth inhibition of DT40 Tdp1-/-;hTDP1 cells with camptothecin (screen for TDP1 inhibitors) | chicken DT40 Tdp1-/-;hTDP1 cells + 20 nM CPT, ATP luminescence, 48 h | Potency, µM (top dose mostly 46.2 µM), most hits filed as inhibitors | 420,000 tested, 12% active | AID 686979; also: nearly all actives have a fitted effect of over 55% in size
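Cell growth measured by CellTiter-Glo luminescence after a minimum 48 h, 37 C compound exposure with 20 nM CPT in Tdp1-knockout DT40 cells stably expressing hTDP1, seeded 400/well; qHTS titration format.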
A number is an active result; i = inactive; ? = inconclusive; nt = not tested or not shown. Unless noted, calls follow the shape of the dose curve; as a rule, active = well fitted curve in the direction sought with a large enough effect; inconclusive = small, poorly fitted or top-dose-only effect, or another doubt; inactive = no such curve, though single readings can be large; an effect the other way counts as inactive or inconclusive.

SMILES | 12-LOX inh | HT1080 IDH1KD tx | IL1B secr inh | TDP1 cell noCPT | HT1080-NT tox | DT40 TDP1 CPT
CC(=O)Nc1nc2ccc(CCC(=O)NCc3ccc(Cl)cc3)cc2s1 | i | nt | nt | nt | nt | nt
COc1ccc(OCc2cc(C(=O)N3CCC(c4ccccc4)CC3)no2)c(Cl)c1 | i | i | i | ? | i | i
COc1ccccc1CNC[C@H]1Cn2c(-c3ccccc3)cnc2CO1 | i | nt | nt | nt | nt | nt
C=CCOC(=O)C1=C(C)N=C2SC=C(CC(=O)N3CCCC3)N2C1c1ccc(F)cc1 (stereo not drawn) | i | nt | nt | nt | nt | nt
CC(=O)N1CCN(CC(O)COc2ccc(Br)cc2)CC1 (stereo not drawn) | 0.355µM | i | i | ? | i | i
CC(C)OC(=O)C(C(=O)C(F)(F)F)c1cc(NS(=O)(=O)c2ccc3c4c(cccc24)C(=O)N3)ccc1O (stereo not drawn) | i | nt | nt | ? | nt | 12µM
CC(C)(C)NS(=O)(=O)c1ccc(OCC(=O)NCc2ccco2)cc1 | i | i | i | i | i | i
CC(C)(CNC(=S)NCCc1ccccc1)CNC(=S)NCCc1ccccc1 | 20µM | ? | -70 | 29µM | ? | 8.2µM
O=C(/C=N/NC(=O)c1ccc(Cl)cc1Cl)c1ccccc1 | i | ? | -77 | ? | i | ?
Clc1ccc(-c2csc(=Nc3ccccc3)n2Cc2ccc3c(c2)OCO3)cc1 | ? | nt | nt | 10.3µM | nt | 20.6µM
COc1ccc(Br)cc1CN1CCCCCC1 | ? | i | i | i | i | i
O=C(Cc1csc(-c2cccs2)n1)Oc1ccc(Cl)c2ccccc12 | i | nt | nt | nt | nt | nt
CCOC(=O)c1c(-c2ccccc2)oc2ccc(N(C(C)=O)S(=O)(=O)c3ccccc3)cc12 | i | nt | nt | ? | nt | ?
OCC1CCN(CCCOCCc2ccccc2)CC1 | i | nt | nt | nt | nt | nt
O=C1C2C3C=CC(CO)(O3)C2C(=O)N1c1ccccc1-c1ccccc1 (stereo not drawn) | nt | 1.6µM | -82 | 4.1µM | 3.2µM | 2.6µM
COc1cccc(/C=C/c2nc3ccccc3o2)c1OC(C)C | i | nt | nt | nt | nt | nt
Nc1ccc(N(CCO)CCO)cc1 | i | i | i | 21µM | i | 12µM
CC(C)CC(=O)NCc1cccs1 | i | nt | nt | nt | nt | nt
S=C(Nc1ccccc1)Nc1nccs1 | i | i | i | 3.7µM | i | 5.2µM
CC[C@]12c3[nH]c4ccccc4c3CCN1C(=O)C(CC(=O)NCCCn1ccnc1)C[C@@H]2C(=O)N1CCN(C(=O)C2CC2)CC1 (stereo partly drawn) | i | i | i | i | i | i
O=c1c2ccccc2c(-c2nnc(SCCO)o2)nn1Cc1ccccc1 | i | nt | nt | nt | nt | nt
CCCCn1cnc2c1c(=O)n(CC(=O)Nc1cc(F)ccc1C)c(=O)n2CCCC | i | nt | nt | nt | nt | nt
COc1cc(OC)cc(-c2c(-c3cccs3)c3cc(-c4ccc(OC)c(OC)c4)ccc3n2C)c1 | i | i | i | ? | ? | 9.2µM
CCN(c1ccccc1)c1nnc(NC(=O)Nc2ccc(Br)cc2)s1 | i | nt | nt | 3.7µM | nt | 2.9µM
O=C(Nc1ccccc1)N1CCC2(CC1)Oc1ccccc1C(=O)N2Cc1ccccc1F | i | nt | nt | nt | nt | nt
SMILES | 12-LOX inh | HT1080 IDH1KD tx | IL1B secr inh | TDP1 cell noCPT | HT1080-NT tox | DT40 TDP1 CPT
CCOc1ccc2nc(-c3ccccc3)[nH]c2c1 | i | 9.2µM | i | 21µM | 8.2µM | 9.2µM
CCc1ccc(CN(C)C(=O)c2cc(COc3ccc(-n4cncn4)cc3)on2)cc1 | i | i | ? | 15µM | i | ?
COCCNc1nc(NCc2cccc(OC)c2OC)c2sccc2n1 | i | i | i | 12µM | ? | ?
C/C(=N\Nc1ccc(S(=O)(=O)N2CCCCC2)cn1)c1ccc(O)cc1 | i | i | i | 15µM | i | ?
COc1ccc(NC2=NC(CC(=O)Nc3ccc4c(c3)OCCO4)C(=O)N2)cc1 (stereo not drawn) | i | nt | nt | nt | nt | nt
CCCCCc1c(-c2ccc(F)cc2)ncn1CCc1ccccc1OC | i | ? | -51 | 18µM | ? | 9.2µM
CN1CCc2c([nH]c3ccccc23)C12CCN(C(=O)c1ccc3ncccc3c1)CC2 | i | nt | nt | nt | nt | nt
COc1ccc(C(=O)n2nc(N)c3cc4ccc(C)cc4nc32)cc1OC | i | nt | nt | i | nt | i
CCc1nc2c(OCc3cc(Cl)cc(Cl)c3)cccn2c1N(C)C(=O)c1ccc(C)cc1 | ? | ? | -57 | ? | ? | 16µM
CCc1ccc2c(c1)-c1ccccc1S(=O)(=O)N2CC(=O)NCc1ccncc1 | i | nt | nt | nt | nt | nt
Cc1ccc(CC(=O)N[C@@H]2CN(c3ccncn3)C[C@H]2CO)cc1 | i | nt | nt | nt | nt | nt
O=C(NC1CCCCCC1)c1[nH]c2ccccc2c1Cl | i | nt | nt | nt | nt | nt
O=C(NNC(=O)c1cnccn1)c1ccc(Cl)cc1 | i | i | i | 15µM | i | ?
Cc1cc(C)n(-c2nc(SCCN(C)C)c3c4c(sc3n2)COC(C)(C)C4)n1 | i | ? | -60.0 | 17.8µM | 17.8µM | 22.4µM
NC(=O)CSc1ncc(-c2ccc(F)cc2)o1 | i | nt | nt | nt | nt | nt
Clc1ccc(CNc2ccccc2NCc2ccc(Cl)nc2)cn1 | i | i | i | ? | i | 16µM
O=C(Nc1ccc(Cl)c(S(=O)(=O)N2CCOCC2)c1)c1cccs1 | i | i | i | ? | i | ?
CCN(CC)C(=O)C1CCN(c2nnc(C)c3c(C)n(-c4ccc(Cl)cc4)nc23)CC1 | i | nt | nt | i | nt | i
Cc1cc(O)ccc1N/C=C/c1onc(C)c1[N+](=O)[O-] | i | ? | ? | i | 16µM | i
COc1cc(OC)cc(-c2cc(N)n(S(=O)(=O)Cc3ccccc3)n2)c1 | i | i | i | 18µM | i | ?
NNC(=O)c1sc2cc(C(F)(F)F)cnc2c1-c1cccs1 | i | i | i | i | i | i
COc1ccccc1C1CC(c2ccc(Br)cc2)=NN1C(=O)c1cccnc1 (stereo not drawn) | i | 15µM | -52 | 16µM | ? | 16µM
O=C(Nc1ccc(F)cc1F)c1cc(-c2ccc[nH]2)n[nH]1 | 11µM | nt | nt | nt | nt | nt
CCCC(=O)Nc1nnc(SCc2cc(=O)c3ccc(C)cc3[nH]2)s1 | i | nt | nt | 0.73µM | nt | 1.5µM
CCOC(=O)C1(Cc2cccc(Cl)c2)CCCN(C(=O)c2cc(C)[nH]n2)C1 (stereo not drawn) | i | i | i | i | i | i
